Data on eight compounds can be found in PubChem BioAssay (NCATS).

Common to all, as to test: qHTS profiling for inhibitors of Plasmodium falciparum proliferation (AID 504749); note: nearly all actives have a fitted effect of over 60% in size
What all share (settings): P. falciparum in erythrocytes, SYBR Green DNA, 72 h; series mostly up to 28.7 µM

For one assay, the system named is AS120. In a few lines:
(§1)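 Fluorescence of SYBR Green-bound parasite DNA, read at 485/535 nm, served as the growth measure. Infected erythrocytes were cultured with compound 72 h; artemisinin (0.29 uM) and DMSO wells defined the normalization range.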

The test system of a further assay is ATS189. The procedure, abridged:
as §1

The test system of the next assay is ATS95. The procedure, abridged: as §1
A further assay deals with C2A. The procedure, abridged:
as §1

For another assay, the system named is CP185. The procedure, abridged: as §1
For another assay, the system named is CP191. The procedure, abridged:
as §1

Another assay deals with CP192. In a few lines:
as §1

A further assay deals with CP194. The procedure, abridged: as §1
The test system of another assay is CP201. The procedure, abridged:
as §1

Another assay deals with CP203. The procedure, abridged:
as §1

A further assay concerns CP211. In a few lines:
as §1

The subject of a further assay is CP215. The procedure, abridged:
as §1

A further assay deals with CP217. In a few lines: as §1
A further assay relates to CP237. In a few lines:
as §1

For a further assay, the system named is CP238. In a few lines:
as §1

In a further assay the test system is CP247. The procedure, abridged:
as §1

In the next assay the test system is CP250. The procedure, abridged:
as §1

Another assay has as its system CP252. The procedure, abridged: as §1
The test system of another assay is CP256. The procedure, abridged: as §1
For a further assay, the system named is CP260. In a few lines:
as §1

Structures are written as SMILES. Inconclusive results are not listed. The source made the active and inactive calls. Calls come from the whole dose curve; as a rule, active = well fitted inhibition curve with a large enough effect; inconclusive = small, poorly fitted or top-dose-only effect; inactive = flat fitted curve, though single readings scatter.
Potency is the fitted concentration of half-maximal effect.

Regarding `CN1C[C@H](C(=O)N[C@]2(C)O[C@@]3(O)[C@@H]4CCCN4C(=O)[C@H](Cc4ccccc4)N3C2=O)C=C2c3cccc4[nH]cc(c34)C[C@H]21`, the Potency in the assay with AS120 was 0.562 µM (active); with ATS189 it was 3.16 µM (active); with ATS95, 0.708 µM (active); with C2A it was 3.55 µM (active); in the assay with CP185, 3.98 µM (active); with CP191, 1.58 µM (active). The Potency is 8.49 µM (active) in the assay on CP192; 13.5 µM (active) in the assay with CP194; 15.1 µM (active) in the assay with CP201; 4.26 µM (active) in the assay on CP203; 15.1 µM (active) in the assay on CP211; 5.36 µM (active) in the assay with CP215. The Potency in the assay with CP217 was 1.41 µM (active); in the assay on CP237, 0.224 µM (active); in the assay on CP238, 1.41 µM (active); in the assay on CP247, 3.55 µM (active); in the assay with CP250, 3.16 µM (active); with CP252, 1 µM (active). The Potency in the assay with CP256 was 4.47 µM (active); with CP260 it was 0.282 µM (active).

Turning to `CC(C)=CC1C(C(=O)OCN2C(=O)C3=C(CCCC3)C2=O)C1(C)C` (stereo unspecified), the Potency result in the assay with AS120, in the assay on ATS189, in the assay on ATS95, with C2A, in the assay on CP185 and with CP191 was “inactive” in each case. Further, the Potency entry in the assay with CP192, in the assay on CP194, with CP201, in the assay on CP203, in the assay on CP211 and in the assay on CP215 was “inactive” throughout. The Potency entry in the assay on CP217, in the assay on CP237, in the assay with CP238, in the assay with CP247, with CP250 and with CP252 was “inactive” in each case. The Potency entry in the assay with CP256 and in the assay with CP260 was “inactive” throughout.

Take `O=c1[nH]oc2c1CCNC2`: the Potency entry in the assay with AS120, in the assay with ATS189, in the assay with ATS95, in the assay with C2A, in the assay on CP185 and in the assay with CP191 was “inactive” each time. Moreover, the Potency entry with CP192, with CP194, with CP201, with CP203, with CP211 and in the assay on CP215 was “inactive” each time. The Potency result with CP217, in the assay on CP237, with CP238, with CP247, in the assay on CP250 and in the assay on CP252 was “inactive” in each case. Moreover, the Potency entry in the assay with CP256 and in the assay with CP260 was “inactive” throughout.

With `CCCCCCCCCC(=O)O[C@H]1CC[C@H]2[C@@H]3CCC4=CC(=O)CC[C@@H]4[C@H]3CC[C@]12C`, the Potency result in the assay on AS120, with ATS189, in the assay on ATS95, in the assay with C2A, in the assay with CP185 and in the assay with CP191 was “inactive” each time. The Potency entry with CP192, in the assay with CP194, with CP201, in the assay with CP203, in the assay on CP211 and with CP215 was “inactive” in each case. The Potency result with CP217, in the assay with CP237, with CP238, in the assay on CP247, with CP250 and in the assay with CP252 was “inactive” each time. The Potency result with CP256 was “inactive”.

For the compound `C[C@]12CC[C@@H]3c4ccc(OC(=O)N(CCCl)CCCl)cc4CC[C@H]3[C@@H]1CC[C@@H]2O`, the Potency result in the assay on AS120, in the assay with ATS189, with ATS95, in the assay with C2A, in the assay on CP185 and in the assay on CP191 was “inactive” in each case. Also, the Potency result with CP192, in the assay with CP194, in the assay with CP201, in the assay on CP203, in the assay on CP211 and in the assay with CP215 was “inactive” in each case. Also, the Potency result in the assay on CP217, in the assay with CP237, with CP238, with CP247, with CP250 and in the assay on CP252 was “inactive” each time. In addition, the Potency result in the assay with CP256 and in the assay with CP260 was “inactive” throughout.

With `CN1C(=O)CCS(=O)(=O)C1c1ccc(Cl)cc1` (stereo unspecified), the Potency result in the assay on AS120, with ATS189, in the assay with ATS95, with C2A, in the assay with CP185 and in the assay on CP191 was “inactive” each time. Further, the Potency entry in the assay on CP192, with CP194, in the assay on CP201, with CP203, in the assay on CP211 and in the assay on CP215 was “inactive” in each case. Besides, the Potency result with CP217, with CP237, in the assay with CP238, in the assay with CP247, in the assay on CP250 and in the assay on CP252 was “inactive” each time. For the same compound, the Potency entry with CP256 and in the assay with CP260 was “inactive” each time.

Take `C=C(C)[C@H]1CN[C@H](C(=O)O)[C@H]1CC(=O)O`: the Potency result in the assay on AS120, in the assay on ATS189, in the assay with ATS95, in the assay on C2A, in the assay with CP185 and with CP191 was “inactive” each time. Also, the Potency result in the assay with CP192, in the assay with CP194, in the assay on CP201, with CP203, with CP211 and in the assay with CP217 was “inactive” each time. The Potency result in the assay on CP237, with CP238, with CP247, in the assay on CP250, in the assay with CP252 and in the assay on CP256 was “inactive” each time. Moreover, the Potency result in the assay with CP260 was “inactive”.

Turning to `COC1CC(=C(c2cccs2)c2cccs2)C[N+](C)(C)C1` (stereo unspecified), the Potency was 15.8 µM (active) in the assay on AS120; 8.91 µM (active) in the assay with ATS189; 6.31 µM (active) in the assay on CP185; 5.01 µM (active) in the assay with CP191; 12 µM (active) in the assay on CP203; 6.31 µM (active) with CP217. Besides, the Potency is 11.2 µM (active) in the assay with CP237; 6.31 µM (active) in the assay on CP238; 5.01 µM (active) in the assay on CP247; 10 µM (active) in the assay with CP250; 4.47 µM (active) in the assay with CP252; 4.47 µM (active) in the assay on CP256. In addition, the Potency with CP260 is 5.62 µM (active).
